This is an account of results in PubChem BioAssay AID504757 (Sanford-Burnham Center for Chemical Genomics, 2011).

This assay addresses Cysteine protease ATG4B (Homo sapiens) (UniProt Q9Y4P1). Briefly: ATG4B protease inhibitors, retest, confirmation, biochemical, fluorescence, single concentration (AID 504757). The note with it: ATG4B protease fluorescent substrate cleavage assay; at 8.33 µM; stronger effect = higher value.

SMILES strings stand for the structures. The list shows a part of the results. Activity calls are given as the source filed them. Rule as the data show it: active = inhibition above about 39%; inactive = the rest.

Chain of Cysteine protease ATG4B (Homo sapiens) (Q9Y4P1 whole entry, looked up): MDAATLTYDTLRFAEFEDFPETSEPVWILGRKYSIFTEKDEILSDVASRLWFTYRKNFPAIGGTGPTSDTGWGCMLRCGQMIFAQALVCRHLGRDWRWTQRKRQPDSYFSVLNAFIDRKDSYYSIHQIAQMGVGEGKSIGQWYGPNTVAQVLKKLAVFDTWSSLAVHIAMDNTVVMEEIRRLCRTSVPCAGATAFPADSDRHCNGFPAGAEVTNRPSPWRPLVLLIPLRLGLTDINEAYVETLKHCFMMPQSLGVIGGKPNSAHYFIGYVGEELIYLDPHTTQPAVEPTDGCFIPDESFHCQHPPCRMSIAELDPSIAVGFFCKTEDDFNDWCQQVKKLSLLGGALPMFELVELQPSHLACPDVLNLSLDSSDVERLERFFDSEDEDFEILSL

What is called inhibition is the share of the control response that was lost under treatment. Turning to `Cc1cc(OCc2cc(C(=O)O)oc2C)c2c3c(c(=O)oc2c1)CCCC3`, the inhibition was 66.3% (active).
